The text below walks through data of PubChem BioAssay (EPA / NIEHS).

A word on the AC50: it is the concentration at which the activity in the assay is half-maximal.

Each structure is given as a SMILES string. The source made the active and inactive calls. How the source made its calls: active means hit-call score of the fitted dose curve at least 0.9, where 1 is the maximum; inactive means score below 0.9.

Holding throughout (conditions): mRNA level, 48 h; actives raise or lower the signal
Read-out in assay [1]: Cyclin D2 (CCND2), CCND2 (gene 894)
The experiment in a line: LTEA_HepaRG_CCND2: Life Technologies and Expression Analysis (LTEA) Assay for Cyclin D2 (CCND2) using HepaRG (AID 2283449).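 Further: CCND2 transcript measured by TaqMan qRT-PCR and normalised to three housekeeping genes.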 Put shortly:
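Chemicals in 0.5% DMSO, eight half-log concentrations from 100 uM top, were applied in duplicate for 48 h to human HepaRG cells in serum-free induction medium. CCND2 mRNA by TaqMan qRT-PCR, normalised to ACTB/GAPDH/POLR2A; bidirectional fit versus DMSO.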

Read-out in assay [2]: Cyclin Dependent Kinase Inhibitor 1A (CDKN1A), CDKN1A (gene 1026)
The experiment in a line: LTEA_HepaRG_CDKN1A: Life Technologies and Expression Analysis (LTEA) Assay for Cyclin Dependent Kinase Inhibitor 1A (CDKN1A) using HepaRG (AID 2283450). The method in brief: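 Gain or loss of CDKN1A transcript is scored by bidirectional fitting against 0.5% DMSO vehicle. Human HepaRG cultures receive chemicals for 48 h across an 8-point series peaking at 100 uM; expression comes from qRT-PCR.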

Read-out in assay [3]: Cyclin D1 (CCND1), CCND1 (gene 595)
The experiment in a line: LTEA_HepaRG_CCND1: Life Technologies and Expression Analysis (LTEA) Assay for Cyclin D1 (CCND1) using HepaRG (AID 2283451).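 On AC50: TaqMan qRT-PCR transcript level normalised to ACTB GAPDH and POLR2A housekeeping genes.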 Put shortly:
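Expression change is measured by qRT-PCR in HepaRG cells after 48 h treatment across eight concentrations topping at 100 uM, with duplicate wells and DMSO (0.5%) serving as baseline for bidirectional fitting.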

Read-out in assay [4]: catalase (CAT), CAT (gene 847)
The experiment in a line: LTEA_HepaRG_CAT: Life Technologies and Expression Analysis (LTEA) Assay for catalase (CAT) using HepaRG (AID 2283452).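 On AC50: TaqMan qRT-PCR signal normalized to ACTB GAPDH and POLR2A housekeeping genes.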 Put shortly:
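HepaRG cells in serum-free induction medium, 0.5% DMSO vehicle, exposed 48 h in duplicate over 8 half-log concentrations from 100 uM. CAT mRNA measured by qRT-PCR, normalized to ACTB, GAPDH, POLR2A; bidirectional fit versus DMSO.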

Read-out in assay [5]: flavin-containing dimethylaniline monooxygenases 3 (FMO3), FMO3 (gene 2328)
Nature of the assay: LTEA_HepaRG_FMO3: Life Technologies and Expression Analysis (LTEA) Assay for flavin-containing dimethylaniline monooxygenases 3 (FMO3) using HepaRG (AID 2283453). The method in brief: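 Differentiated HepaRG cells in serum-free induction medium, exposed 48 h in duplicate to 8 half-log concentrations up to 100 uM in 0.5% DMSO. FMO3 mRNA by qRT-PCR, normalized to ACTB, GAPDH, POLR2A; bidirectional fit vs DMSO.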

Read-out in assay [6]: Cytochrome P450 (CYP1A1), CYP1A1 (gene 1543)
The experiment in a line: LTEA_HepaRG_CYP1A1: Life Technologies and Expression Analysis (LTEA) Assay for Cytochrome P450 (CYP1A1) using HepaRG (AID 2283454). The method in brief:
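Using HepaRG cultures with 0.5% DMSO as vehicle, eight-concentration exposures (max 100 uM) lasted 48 h. Transcript levels were measured by TaqMan qRT-PCR and normalized to ACTB, GAPDH and POLR2A.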

Read-out in assay [7]: CFLAR gene, CFLAR (gene 8837)
The experiment in a line: LTEA_HepaRG_CFLAR: Life Technologies and Expression Analysis (LTEA) Assay for CFLAR gene using HepaRG (AID 2283455). The method in brief:
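Differentiated HepaRG cells in serum-free induction medium were exposed 48 h in duplicate to eight half-log concentrations up to 100 uM in 0.5% DMSO; mRNA measured by TaqMan qRT-PCR, normalized to ACTB, GAPDH, POLR2A; bidirectional fitting versus DMSO.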

Read-out in assay [8]: Forkhead box O1 (FOXO1), FOXO1 (gene 2308)
The experiment in a line: LTEA_HepaRG_FOXO1: Life Technologies and Expression Analysis (LTEA) Assay for Forkhead box O1 (FOXO1) using HepaRG (AID 2283456). Put shortly: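 Differentiated HepaRG cells, in serum-free induction medium with 0.5% DMSO, exposed 48 h in duplicate to 8-point half-log series from 100 uM. FOXO1 mRNA measured by TaqMan qRT-PCR, normalized to ACTB, GAPDH, POLR2A; bidirectional fit versus DMSO.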

Read-out in assay [9]: growth arrest and DNA damage 45 (GADD45A), GADD45A (gene 1647)
The experiment in a line: LTEA_HepaRG_GADD45A: Life Technologies and Expression Analysis (LTEA) Assay for growth arrest and DNA damage 45 (GADD45A) using HepaRG (AID 2283458). Put shortly:
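Cells plated and cultured 48 h, switched to serum-free induction medium, then dosed for 48 h (100 uM top, half-log dilutions, 0.5% DMSO). RNA was isolated and transcript measured by Fluidigm qRT-PCR.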

Read-out in assay [10]: Forkhead box O3 (FOXO3), FOXO3 (gene 2309)
The experiment in a line: LTEA_HepaRG_FOXO3: Life Technologies and Expression Analysis (LTEA) Assay for Forkhead box O3 (FOXO3) using HepaRG (AID 2283459). The method in brief: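 Differentiated human HepaRG cells, 48 h post-plating, exposed in duplicate for 48 h in serum-free induction medium; 8-point half-log series from 100 uM in 0.5% DMSO. FOXO3 mRNA by TaqMan qRT-PCR, normalized to ACTB/GAPDH/POLR2A; bidirectional fit versus DMSO.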

Read-out in assay [11]: ABC Transporter (ABCB1), ABCB1 (gene 5243)
Nature of the assay: LTEA_HepaRG_ABCB1: Life Technologies and Expression Analysis (LTEA) Assay for ABC Transporter (ABCB1) using HepaRG (AID 2283460). Put shortly:
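HepaRG cells exposed in duplicate for 48 h in serum-free induction medium to eight half-log concentrations up to 100 uM in 0.5% DMSO. ABCB1 mRNA quantified by qRT-PCR, normalised to ACTB, GAPDH and POLR2A; fitted bidirectionally versus DMSO.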

Read-out in assay [12]: growth arrest and DNA damage 45 (GADD45B), GADD45B (gene 4616)
Nature of the assay: LTEA_HepaRG_GADD45B: Life Technologies and Expression Analysis (LTEA) Assay for growth arrest and DNA damage 45 (GADD45B) using HepaRG (AID 2283461). The method in brief: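 Human HepaRG monolayers receive chemicals for 48 h at eight half-log concentrations, highest 100 uM, in 0.5% DMSO. Expression is measured by TaqMan qRT-PCR and normalized to ACTB, GAPDH and POLR2A.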

Read-out in assay [13]: ABC Transporter (ABCB11), ABCB11 (gene 8647)
The experiment in a line: LTEA_HepaRG_ABCB11: Life Technologies and Expression Analysis (LTEA) Assay for ABC Transporter (ABCB11) using HepaRG (AID 2283463). The method in brief: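 Differentiated human HepaRG cells in serum-free induction medium, dosed in duplicate for 48 h. Eight-point half-log series from 100 uM in 0.5% DMSO; ABCB11 mRNA by qRT-PCR, normalized to ACTB, GAPDH, POLR2A, fitted bidirectionally versus DMSO.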

Read-out in assay [14]: ABC Transporter (ABCC2), ABCC2 (gene 1244)
Nature of the assay: LTEA_HepaRG_ABCC2: Life Technologies and Expression Analysis (LTEA) Assay for ABC Transporter (ABCC2) using HepaRG (AID 2283464). The method in brief:
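After plating and 48 h culture, HepaRG medium is replaced with serum-free induction medium and chemicals are added (8 concentrations, max 100 uM, 0.5% DMSO) for 48 h. Total RNA then undergoes qRT-PCR for ABCC2 with housekeeping normalization.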

Read-out in assay [15]: Broad substrate specificity ATP-binding cassette transporter ABCG2 (Homo sapiens) (UniProt Q9UNQ0)
Nature of the assay: LTEA_HepaRG_ABCG2: Life Technologies and Expression Analysis (LTEA) Assay for ABC Transporter (ABCG2) using HepaRG (AID 2283465). The method in brief: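 Differentiated HepaRG cells were exposed for 48 h in serum-free induction medium to 8 half-log concentrations, top 100 uM, in 0.5% DMSO. ABCG2 mRNA was measured by qRT-PCR, normalized to ACTB, GAPDH and POLR2A, with bidirectional fitting versus DMSO.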

Read-out in assay [16]: Peroxisomal acyl-coenzyme A oxidase 1 (ACOX1) gene, ACOX1 (gene 51)
Nature of the assay: LTEA_HepaRG_ACOX1: Life Technologies and Expression Analysis (LTEA) Assay for Peroxisomal acyl-coenzyme A oxidase 1 (ACOX1) gene using HepaRG (AID 2283467). The method in brief:
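HepaRG cells, plated 48 h then switched to serum-free induction medium, were exposed in duplicate for 48 h to 8-point half-log concentrations up to 100 uM in 0.5% DMSO. ACOX1 mRNA was measured by qRT-PCR, normalized to ACTB/GAPDH/POLR2A, and fitted bidirectionally versus DMSO.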

Read-out in assay [17]: Alkaline Phosphatase, Placental (ALPP) gene, ALPP (gene 250)
Nature of the assay: LTEA_HepaRG_ALPP: Life Technologies and Expression Analysis (LTEA) Assay for Alkaline Phosphatase, Placental (ALPP) gene using HepaRG (AID 2283468). The method in brief:
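Using human liver HepaRG cells, chemicals are tested in duplicate over 48 h at half-log concentrations topping at 100 uM; phenobarbital 1 mM serves as induction control. ALPP mRNA change by qRT-PCR, bidirectional fit against vehicle.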

Read-out in assay [18]: ABC Transporter (ABCC3), ABCC3 (gene 8714)
Nature of the assay: LTEA_HepaRG_ABCC3: Life Technologies and Expression Analysis (LTEA) Assay for ABC Transporter (ABCC3) using HepaRG (AID 2283462). The method in brief:
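Transcriptional change of ABCC3 in HepaRG after 48 h treatment, determined by qRT-PCR normalized to endogenous controls. Concentrations spanned eight half-log steps to 100 uM in 0.5% DMSO.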

Read-out in assay [19]: ATP-citrate lyase (ACLY), ACLY (gene 47)
The experiment in a line: LTEA_HepaRG_ACLY: Life Technologies and Expression Analysis (LTEA) Assay for ATP-citrate lyase (ACLY) using HepaRG (AID 2283466). The method in brief: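 Differentiated HepaRG cells exposed 48 h in serum-free induction medium to eight half-log concentrations up to 100 uM in 0.5% DMSO, duplicates. Transcript measured by Fluidigm TaqMan qRT-PCR, normalized to ACTB, GAPDH, POLR2A; bidirectional fit versus DMSO.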

Chain of Broad substrate specificity ATP-binding cassette transporter ABCG2 (Homo sapiens) (Q9UNQ0 whole entry, looked up): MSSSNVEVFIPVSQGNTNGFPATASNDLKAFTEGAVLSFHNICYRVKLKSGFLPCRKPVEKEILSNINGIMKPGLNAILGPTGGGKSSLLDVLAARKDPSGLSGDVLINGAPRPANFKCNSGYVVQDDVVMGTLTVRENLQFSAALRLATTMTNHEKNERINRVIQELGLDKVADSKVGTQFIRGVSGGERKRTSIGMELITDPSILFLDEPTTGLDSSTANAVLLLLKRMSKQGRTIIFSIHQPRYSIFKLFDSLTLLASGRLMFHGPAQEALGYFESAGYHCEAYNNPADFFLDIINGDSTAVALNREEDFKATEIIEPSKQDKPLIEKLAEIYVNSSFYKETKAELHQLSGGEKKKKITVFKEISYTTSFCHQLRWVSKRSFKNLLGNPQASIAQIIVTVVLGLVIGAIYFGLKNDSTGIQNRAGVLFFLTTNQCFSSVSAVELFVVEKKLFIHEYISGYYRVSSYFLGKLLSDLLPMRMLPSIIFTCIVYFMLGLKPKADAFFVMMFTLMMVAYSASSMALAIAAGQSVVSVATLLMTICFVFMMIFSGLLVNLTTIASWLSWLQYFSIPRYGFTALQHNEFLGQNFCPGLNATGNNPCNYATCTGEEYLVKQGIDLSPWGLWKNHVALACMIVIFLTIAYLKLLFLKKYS

In the case of `CC#C[C@]1(O)CC[C@H]2[C@@H]3CCC4=CC(=O)CCC4=C3[C@@H](c3ccc(N(C)C)cc3)C[C@@]21C`, the compound was called inactive in assay [1], in [7] and in assay [16]. For the same compound, the AC50 in assay [2] was 39.2 µM (active); in assay [3], 86.2 µM (active); in assay [4], 34.2 µM (active); in [5], 33.4 µM (active); in assay [6], 50 µM (active); in assay [8], 3.33 µM (active). In addition, the AC50 in [9] was 72.6 µM (active); in assay [10] it was 91.2 µM (active); in [11], 26.9 µM (active); in assay [12], 12 µM (active); in assay [13] it was 24.7 µM (active); in [14], 2.42 µM (active). The AC50 in assay [15] is 29.8 µM (active); in [17], 15.7 µM (active).
As for `c1ccc2c(c1)Cc1ccccc1-2`, the call in assay [1], in [2], in [4], in assay [5], in assay [7] and in assay [8] was inactive. The result in [9], in [10], in assay [11], in assay [12], in [18] and in assay [13] was inactive. For the same compound, the compound was called inactive in assay [14], in assay [15], in assay [16] and in [17]. Moreover, in assay [6], the AC50 was 50 µM (active).
On to `CCc1ccc(CCOc2ccc(CC3SC(=O)NC3=O)cc2)nc1` (stereo not drawn), for which the compound was called inactive in [1], in assay [7], in assay [8], in assay [10] and in assay [14]. The AC50 is 80.4 µM (active) in assay [2]; 83.4 µM (active) in [4]; 78.7 µM (active) in [5]; 50 µM (active) in assay [6]; 50 µM (active) in assay [9]; 11.2 µM (active) in assay [11]. The AC50 in assay [12] was 11.9 µM (active); in [13], 76.8 µM (active); in assay [15] it was 36.4 µM (active); in [19] it was 50 µM (active); in assay [16] it was 0.718 µM (active); in assay [17], 38.2 µM (active).
On to `C#C[C@]1(O)CC[C@H]2[C@@H]3CCC4=CC(=O)CC[C@@H]4[C@H]3CC[C@@]21C`, for which the compound was called inactive in assay [1], in assay [2], in [3], in [5], in assay [6] and in assay [7]. The result in [8], in [9], in assay [10], in assay [12], in assay [18] and in [16] was inactive. Further, the AC50 in [11] was 9.92 µM (active); in [13], 0.24 µM (active); in [14], 50 µM (active); in assay [15] it was 15.4 µM (active); in assay [17] it was 10.1 µM (active).
